# From PubChem BioAssay (NCI)
# The panel holds about 83,000 compounds, 20% with a hit somewhere; the sample as a whole holds those more often.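 Growth was measured after 48 h exposure to one concentration of compound in 96-well plates. Values under 10 count as active.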 A number with no mark means an inactive call. Activity calls are given as the source filed them.
# System: SF-268 CNS
# Experiment: NCI-60 one-dose screen, 48 h (100 = growth as untreated, 0 = no growth, -100 = all killed)
# Conditions: 10 µM unless noted
row,SMILES,growth
1,CCn1c(Cc2ccccc2Nc2c(Cl)cccc2Cl)nnc1SCC(=O)Nc1cccc(OC)c1,82.1%
2,COc1ccc2nc(C)cc(Sc3nc4ccccc4s3)c2c1,42.7%
3,COc1cnc2c(c1)C(=O)c1c-2n(CCCN2CCN(C)CC2)c(=O)c2cc(Cl)ccc12,35.7%
4,c1cn2cc(-c3ccc4ncn(C5CCCCC5)c4c3)nc(-c3ccc4c(c3)ncn4C3CCCCC3)c2n1,-67% (active)
5,CN1C(=O)N(C)C2C1NN=c1s/c(=C\c3ccc(C(F)(F)F)cc3)c(=O)n12 (stereo not drawn),45.1%
6,CN1C(=O)N(C)C2C1NN=c1s/c(=C\c3ccsc3)c(=O)n12 (stereo not drawn),64.4%
7,C/C(=N\Nc1ccc([N+](=O)[O-])cn1)c1ccc(N)cc1,94.4%
8,COc1ccccc1/C=N\Nc1ccc([N+](=O)[O-])cn1,105%
9,CCCCCCCCCCCCCCCCCC(=O)[O][Sn]([CH2]CCC)([CH2]CCC)[CH2]CCC,-92.8% (active)
10,C[C@H](NC(=O)c1snnc1C1CC1)c1c(F)cccc1Cl,114%
11,CC(C)c1cccc(C#N)c1,107%
12,CN1C(=O)N(C)C2C1NN=c1s/c(=C\c3ccc(Br)cc3)c(=O)n12 (stereo not drawn),39.4%
13,O=C1SCN(Cc2ccccc2)CN1Cc1ccccc1,96.2%
14,C[N+](C)(C)CC(=O)N/N=C\c1ccco1,105%
15,COc1cc(C2CC(c3ccc(Cl)cc3)=NN2C(C)=O)ccc1Oc1nc2c(c(=O)n(C)c(=O)n2C)n1C (stereo not drawn),56.8%
16,CCN1CCN(Cc2ccc(NC(=O)Nc3ccc(-n4ccc5c(NC(=O)c6ccccc6)nccc54)cc3)cc2C(F)(F)F)CC1,41.7%
17,Nc1nc(N)c2cc(NCc3ccc(Cl)c(Cl)c3)ccc2n1,-83.2% (active)
18,O=c1oc2ccccc2cc1-c1cc(-c2ccc(-c3cc(-c4cc5ccccc5oc4=O)nc(-c4cc5ccccc5oc4=O)c3)cc2)cc(-c2cc3ccccc3oc2=O)n1,104%
19,C=C1C(=O)O[C@H]2[C@H]1CC/C(COC(=O)N[C@@H](Cc1c[nH]c3ccccc13)C(=O)OC)=C\CC[C@@]1(C)O[C@@H]21,46.7%

row,SMILES,growth
1,COc1cc(OC)c(Cl)cc1N,104%
2,COC(=O)c1ccc2c(c1)nc(-c1cc3ccccc3[nH]c1=O)n2-c1cc(C(C)(C)C)[nH]n1,72.8%
3,Fc1ccc(-c2nc(-c3ccc(-c4nc5ccc(F)cc5[nH]4)cc3)no2)cc1,66.1%
4,CCCC(CCC)(C(N)=O)C(=O)O,102%
5,CNC(=O)OC1C(O[C@H]2C[C@H]3[C@@H]4CC=C5C[C@@H](O)CC[C@]5(C)[C@H]4CC[C@]3(C)[C@H]2[C@H](C)C(=O)CCC(C)C)OCC(O)C1OC1OCC(O)C(O)C1OC(=O)c1ccc(OC)cc1 (stereo partly drawn),0.344% (active)
6,CC(=O)O[C@@H]1CC2C(C)(C)CCCC2(C)C2=C1C(=O)C(C(C)C)=CC2=O (stereo partly drawn),27.1%
7,CC(=O)Oc1c(Cl)c(Cl)c(Cl)c(Cl)c1Cl,96.1%
8,Oc1c(C(Nc2ccccc2Br)c2ccccc2)ccc2cccnc12 (stereo not drawn),18.5%
9,O=C1C(Cl)=C(Nc2cccc3ccccc23)C(=O)c2ccccc21,85.5%
10,Nc1c(C(=O)Nc2ccccc2)sc2nc3c(cc12)C(=O)CCC3,53.4%
11,CCOCCNc1ccc(S(=O)(=O)c2ccc(N)cc2)cc1N,97.1%
12,CCCCSc1ncnc2c1ncn2C1CCCCO1 (stereo not drawn),106%
13,CCNCCCn1c2c(c3ccc(Cl)cc3c1=O)C(=O)c1cc(OC)cnc1-2,-66% (active)
14,COc1ccc2nc3ccccc3c(NCc3ccc(C)cc3)c2c1,48.4%
15,C=CCOC(=O)C1=C(C)NC2=C(C(=O)CCC2)C1c1ccc(F)cc1 (stereo not drawn),106%
16,O=C(O)C(CCc1ccccc1)NCc1ccccc1 (stereo not drawn),98.4%
17,COc1ncnc2[nH]cc(CN3CCN(c4ccc(F)cc4)CC3)c12,104%
18,O=S(=O)(Cc1ccc(Cl)cc1Cl)c1ccc(Cl)cc1,67.8%
19,COc1ccc(-c2nc3ccccc3n3cccc23)cc1,109%
